Assay outcomes from PubChem BioAssay.
TRHR PAM: allosterically enhances the human TRH receptor; P34981; TRHR cells, fluo-8 calcium fluorescence, EC20 TRH enhancement; enhancement, % at 2 µM; hit rate 0.66% among 360,000; AID 493056; in the data active means enhancement above about 30%; further: 0% is about no effect
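Enhancer read-out: after compound pinning and an initial kinetic agonist-mode read, an EC20 of TRH (10 nM final) was injected and fluo-8 calcium signal (Ex 480/Em 530) followed at 1 s/cycle for 100 cycles in TRHR-expressing cells.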
TRPML1 inh: human mucolipin-1 channel inhibition | AID 624415 | TRPML1-inducible cells, Ca2+ dye fluorescence, FDSS; stronger effect = lower value; inhibition of EC80 agonist-evoked calcium signal | activity change, negative = inhibition, % (no concentration beside the values) | hit rate 0.02% among 390,000 | Q9GZU1; in the data active means activity change below about -50%;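 further: stimulus is agonist 54-4 at its EC80 concentration; on the % scale 0 is the no-effect control and ±100 the full control effect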
Target sequence (Q9GZU1 whole entry, looked up): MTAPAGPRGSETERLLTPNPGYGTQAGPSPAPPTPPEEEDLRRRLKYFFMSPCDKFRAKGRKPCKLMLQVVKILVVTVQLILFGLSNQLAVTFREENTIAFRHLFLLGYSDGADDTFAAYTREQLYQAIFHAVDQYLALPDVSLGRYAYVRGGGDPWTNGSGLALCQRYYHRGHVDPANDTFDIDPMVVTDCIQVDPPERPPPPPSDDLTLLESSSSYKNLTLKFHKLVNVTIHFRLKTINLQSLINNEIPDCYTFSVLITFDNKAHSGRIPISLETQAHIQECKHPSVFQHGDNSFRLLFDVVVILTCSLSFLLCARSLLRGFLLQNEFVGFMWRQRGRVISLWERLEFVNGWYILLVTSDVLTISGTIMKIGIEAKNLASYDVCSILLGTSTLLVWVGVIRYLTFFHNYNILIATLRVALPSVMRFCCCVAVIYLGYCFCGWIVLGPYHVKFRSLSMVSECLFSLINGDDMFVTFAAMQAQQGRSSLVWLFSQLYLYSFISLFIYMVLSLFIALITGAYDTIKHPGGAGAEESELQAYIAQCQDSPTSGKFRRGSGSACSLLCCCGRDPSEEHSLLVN
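Calcium fluorescence in TRPML1-DL cells induced overnight with Tet: a 110 s read after compound pin addition, then a 110 s antagonist read after challenge with 54-4 at 4 uM final (EC80).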
TRHR ag: TRH receptor (human) agonism; TRHR cells, calcium flux fluo-8, FDSS agonist mode; activation, % at 2 µM; hit rate 0.18% among 360,000; AID 493084; P34981; in the data active means activation above about 30%; further: 0% is about no effect
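Fluo-8-loaded TRHR cells; 10 s baseline, compound added, kinetic Ca2+ fluorescence read 1/s, agonist mode.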
TRPML1 agonist: human mucolipin-1 channel agonism; Q9GZU1; TRPML1-expressing cells, Ca2+ dye fluorescence, FDSS; hit rate 0.12% among 410,000; AID 624414; activation, % (concentration not given with the values); in the data active means activation above about 50%; further: 0% is about no effect
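Cells: TRPML1-DL, 1X Tet inducer, ~16 h at 37 degrees C/5% CO2. Dye: ABD Ca8 no-wash + quencher, 45-90 min RT. Read: 10 s baseline, compound add, 110 s agonist phase; 54-4 EC80 (4uM final), 110 s antagonist phase.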
Numbers without * were called inactive; / = no result given. In the library only some 0.81% were active in any assay of this set; here they are far more common.

SMILES	TRHR PAM	TRPML1 inh	TRHR ag	TRPML1 agonist
COc1cccc(-n2c(SCC(N)=O)nc3c([nH]c4ccccc43)c2=O)c1	37*	9	0	0
Cc1cc2c(s1)c1cnn(Cc3ccc(F)c(F)c3F)c(=O)c1n2C	2	/	-1	/
O=C(COC(=O)CNC(=O)C1CCCCC1)NC1CCCC1	/	/	/	0
Cc1c(Cl)cccc1NC(=O)Nc1nnc(N(C)Cc2ccccc2)s1	-3	-15	-1	58*
Cc1ccc(-n2nc(C(=O)N(C)c3ccccc3Cl)c3c4ccccc4n(C)c3c2=O)cc1	8	-25	56*	1
COC(=O)c1ccccc1NC(=O)c1cnn2c1NC(=C1CC1)C=C2C(F)F	/	/	/	-1
COc1ccc(C(=O)N/N=C/c2sc3ccccc3c2O)cc1	-3	8	7	7
Nc1nc(SCC(=O)N2CCCC2)[nH]c(=O)c1-c1ccccc1	0	11	0	-1
CCNc1ccc(/C=C2\C=Cc3ccccc32)cc1	/	/	/	0
C/C(=N\NC(=O)C(O)c1ccccc1)c1ccc(Cl)s1 (stereo not given)	2	19	0	-1
COc1ccccc1CN(CC(=O)NCc1ccc2c(c1)OCO2)C(=O)c1csnn1	-8	8	0	0
CN(C)c1ccc(/C=C\C=C/c2ccnc3ccccc23)cc1	/	/	/	0
CN(Cc1cnn(C)c1)Cc1nc(-c2ccc(Cl)cc2)no1	0	-20	1	0
O=C1c2ccccc2NC(c2cn[nH]c2-c2ccccc2)N1O (stereo not given)	2	-58*	0	2
OCC1(Cc2ccccc2F)CCCN(Cc2c(F)ccc(F)c2F)C1 (stereo not given)	30*	2	0	-1
Cc1cccc(-n2c(SCC(=O)N3CCCC3)nc3n[nH]c(C)c3c2=N)c1	40*	1	-1	0
O=C(Cc1ccccc1)Nc1sc2c(c1C(=O)Nc1cccc(Cl)c1)CCCC2	4	/	2	/
N=c1oc2cc(O)ccc2cc1C(=O)Nc1ccccn1	31*	/	5	/
CCCCCC(=O)Nc1c2c(nc3ccccc13)CCC2	32*	-18	0	-1
CCc1sc(C(=O)Nc2ncccc2C)cc1C	30*	-3	0	0
C/C=N/NC(=O)CCNC(=O)c1ccccc1	33*	-3	-1	0
Cc1ccc(-c2nc3cnccn3c2Nc2ccc(C(C)C)cc2)o1	/	/	/	-1
CCOc1ccc(C(=O)NCc2ccncc2)cc1	-3	1	0	1
CC(C)(C)n1ncc2c(=O)n(Cc3ccc(C#N)cc3)cnc21	/	-5	/	0
COc1cccc(-c2nc3ccc(O)cc3c(=O)o2)c1	36*	-5	0	-1
SMILES	TRHR PAM	TRPML1 inh	TRHR ag	TRPML1 agonist
COc1ccc(COC(=O)Nc2cc3c(C(F)(F)F)nn(C)c3s2)cc1	30*	11	0	1
Nc1cc(S(=O)(=O)N2CCCCC2)ccc1N1CCCCC1	0	-11	0	1
CCOC(=O)c1cnc2c(C#N)cnn2c1N	36*	3	0	1
c1ccc(-n2ncc3c(NCCN4CCCCC4)ncnc32)cc1	3	-6	1	0
Nc1c(C(=O)NCc2ccccc2)nnn1Cc1ccccc1	34*	-16	1	0
Cc1ccc2nccc(/C=C/c3ccc(N(C)C)cc3)c2c1	/	/	/	22
Cc1ccccc1NC(=O)c1ccc(N(Cc2ccccc2)S(C)(=O)=O)cc1	36*	2	0	-1
O=C(NCc1ccccn1)c1n[nH]c2ccccc12	39*	-8	0	0
C[C@@H]1[C@H](c2ccccc2)OCCS(=O)(=O)N1Cc1cccc(Cl)c1	/	/	/	-1
COc1cccc(/C=N/Nc2nc(Nc3ccccc3)nc(-n3nc(C)cc3C)n2)c1O	-3	-52*	1	1
